# From the supplement of paper PMC10037445
# In all, about 2,900 compounds were measured (“NF-kB SEAP reporter activity, fold change vs agonist alone”: median about 0.99, highest 2% from about 2.6 on). Shown is part of a subset that was picked to be rich in the highest values.
# What was measured:
# RAW-Dual [1] = test: NF-kB SEAP reporter activity, fold change vs agonist alone; higher = enhanced NF-kB activity; conditions: cytotoxicity flag (confluency mask): not cytotoxic
# Procedure, shortened: (§1)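 Library stock was pin-tooled at 50 nL into 384-well plates of RAW-Dual macrophages (50,000 cells/well, DMEM), followed 1 h later by a PRR agonist, and the cells were kept at 37 °C, 5% CO2. Supernatant collected after 20 hours was read for IRF by QuantiLuc luminescence and for NF-κB by QuantiBlue absorbance at 620 nm. Reporter activity is fold change over agonist-alone wells, and a well counted as cytotoxic when its IncuCyte confluency was below 70% of agonist controls in both mask sets.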
# RAW-Dual [2] = test: NF-kB SEAP reporter activity, fold change vs agonist alone; cytotoxicity flag (confluency mask): not cytotoxic; higher = enhanced NF-kB activity
# Procedure, shortened: as §1
# [3] = library stock concentration (final ~1000-fold dilution): 10 mM, agonist: Imiquimod (TLR7) […]
# [4] = library stock concentration (final ~1000-fold dilution): 10 mM, agonist: MPLA (TLR4) […]
# [5] = agonist: ODN 1826 (TLR9) 0.5 ug/mL
# [6] = agonist: Pam2CSK4 (TLR2/6) 0.1 ug/mL
# [7] = agonist: Pam3CSK4 (TLR2/1) 0.1 ug/mL
compound,measurement,setting,value
COc1cc2c(cc1OC)CN(C(=O)/C=C/c1c(-c3ccccc3)n(C)c3ncccc13)CC2.Cl,NF-kB SEAP reporter activity,RAW-Dual [1]; [3],1
same,NF-kB SEAP reporter activity,RAW-Dual [1]; [4],1.02
COc1cc2c(cc1OC)CN(C(=O)/C=C/c1c(-c3ccccc3)n(C)c3ncccc13)CC2.Cl (library stock concentration (final ~1000-fold dilution): 10 mM),NF-kB SEAP reporter activity,RAW-Dual [2]; agonist: LPS (TLR4) 0.1 ug/mL,1.15
same,NF-kB SEAP reporter activity,RAW-Dual [2]; [5],1.14
same,NF-kB SEAP reporter activity,RAW-Dual [2]; [6],1.15
same,NF-kB SEAP reporter activity,RAW-Dual [2]; [7],1.18
CNC1CN(c2ccc3c(=O)c(C(=O)O)cn(-c4nccs4)c3n2)CC1OC.Cl (stereo not given) (library stock concentration (final ~1000-fold dilution): 2 mM),NF-kB SEAP reporter activity,RAW-Dual [2]; agonist: LPS (TLR4) 0.1 ug/mL,1.11
same,NF-kB SEAP reporter activity,RAW-Dual [2]; [5],1.56
same,NF-kB SEAP reporter activity,RAW-Dual [2]; [6],1.32
same,NF-kB SEAP reporter activity,RAW-Dual [2]; [7],1.18
CNC1CN(c2ccc3c(=O)c(C(=O)O)cn(-c4nccs4)c3n2)CC1OC.Cl (stereo not given),NF-kB SEAP reporter activity,"RAW-Dual [1]; library stock concentration (final ~1000-fold dilution): 2 mM, agonist: Imiquimod (TLR7) […]",1.12
same,NF-kB SEAP reporter activity,"RAW-Dual [1]; library stock concentration (final ~1000-fold dilution): 2 mM, agonist: MPLA (TLR4) […]",0.968
Br.CN(C)CCCC1(c2ccc(F)cc2)OCc2cc(C#N)ccc21 (stereo not given),NF-kB SEAP reporter activity,RAW-Dual [1]; [4],1.01
Br.CN(C)CCCC1(c2ccc(F)cc2)OCc2cc(C#N)ccc21 (stereo not given) (library stock concentration (final ~1000-fold dilution): 10 mM),NF-kB SEAP reporter activity,RAW-Dual [2]; agonist: LPS (TLR4) 0.1 ug/mL,1.15
same,NF-kB SEAP reporter activity,RAW-Dual [2]; [5],0.889
same,NF-kB SEAP reporter activity,RAW-Dual [2]; [6],0.786
same,NF-kB SEAP reporter activity,RAW-Dual [2]; [7],0.857
CCOc1cc(C(CS(C)(=O)=O)N2C(=O)c3cccc(NC(C)=O)c3C2=O)ccc1OC (stereo not given) (library stock concentration (final ~1000-fold dilution): 10 mM),NF-kB SEAP reporter activity,RAW-Dual [2]; agonist: LPS (TLR4) 0.1 ug/mL,1.59
same,NF-kB SEAP reporter activity,RAW-Dual [2]; [5],1.87
same,NF-kB SEAP reporter activity,RAW-Dual [2]; [6],1.47
same,NF-kB SEAP reporter activity,RAW-Dual [2]; [7],1.72
CCOc1cc(C(CS(C)(=O)=O)N2C(=O)c3cccc(NC(C)=O)c3C2=O)ccc1OC (stereo not given),NF-kB SEAP reporter activity,RAW-Dual [1]; [3],1.12
same,NF-kB SEAP reporter activity,RAW-Dual [1]; [4],1.26
N=C(N)NCCCC(N)C(=O)NCC(=O)NC(CC(=O)O)C(=O)O (stereo not given),NF-kB SEAP reporter activity,"RAW-Dual [1]; library stock concentration (final ~1000-fold dilution): 10 mM water, agonist: Imiquimod (TLR7) […]",0.924
same,NF-kB SEAP reporter activity,"RAW-Dual [1]; library stock concentration (final ~1000-fold dilution): 10 mM water, agonist: MPLA (TLR4) […]",1.06
N=C(N)NCCCC(N)C(=O)NCC(=O)NC(CC(=O)O)C(=O)O (stereo not given) (library stock concentration (final ~1000-fold dilution): 10 mM water),NF-kB SEAP reporter activity,RAW-Dual [2]; agonist: LPS (TLR4) 0.1 ug/mL,1.41
same,NF-kB SEAP reporter activity,RAW-Dual [2]; [5],1.14
same,NF-kB SEAP reporter activity,RAW-Dual [2]; [6],1.2
same,NF-kB SEAP reporter activity,RAW-Dual [2]; [7],0.993
[O-][n+]1cccc(-c2nc3c(Cl)cccc3cc2C(Nc2ncnc3cccnc23)C(F)(F)F)c1 (stereo not given),NF-kB SEAP reporter activity,RAW-Dual [1]; [3],0.648
same,NF-kB SEAP reporter activity,RAW-Dual [1]; [4],1.56
[O-][n+]1cccc(-c2nc3c(Cl)cccc3cc2C(Nc2ncnc3cccnc23)C(F)(F)F)c1 (stereo not given) (library stock concentration (final ~1000-fold dilution): 10 mM),NF-kB SEAP reporter activity,RAW-Dual [2]; agonist: LPS (TLR4) 0.1 ug/mL,2.33
same,NF-kB SEAP reporter activity,RAW-Dual [2]; [5],1.3
same,NF-kB SEAP reporter activity,RAW-Dual [2]; [6],0.992
same,NF-kB SEAP reporter activity,RAW-Dual [2]; [7],1.38
CC(C)=CC(C)C[C@](C)(O[C@@H]1O[C@H](CO)[C@@H](O)[C@H](O)[C@H]1O)[C@H]1CC[C@]2(C)C3CCC4C(C)(C)C(O[C@@H]5O[C@H](CO)[C@@H](O)[C@H](O)[C@H]5O[C@@H]5O[C@H](CO)[C@@H](O)[C@H](O)[C@H]5O)CC[C@]4(C)C3C[C@H](O)[C@@H]12 (stereo not given in full),NF-kB SEAP reporter activity,RAW-Dual [1]; [3],0.936
same,NF-kB SEAP reporter activity,RAW-Dual [1]; [4],1.05
CC(C)=CC(C)C[C@](C)(O[C@@H]1O[C@H](CO)[C@@H](O)[C@H](O)[C@H]1O)[C@H]1CC[C@]2(C)C3CCC4C(C)(C)C(O[C@@H]5O[C@H](CO)[C@@H](O)[C@H](O)[C@H]5O[C@@H]5O[C@H](CO)[C@@H](O)[C@H](O)[C@H]5O)CC[C@]4(C)C3C[C@H](O)[C@@H]12 (stereo not given in full) (library stock concentration (final ~1000-fold dilution): 10 mM),NF-kB SEAP reporter activity,RAW-Dual [2]; agonist: LPS (TLR4) 0.1 ug/mL,1.18
same,NF-kB SEAP reporter activity,RAW-Dual [2]; [5],1.06
same,NF-kB SEAP reporter activity,RAW-Dual [2]; [6],1.04
same,NF-kB SEAP reporter activity,RAW-Dual [2]; [7],1.04
COc1cc(CCC(=O)CC(O)CCc2ccc(O)c(OC)c2)ccc1O (stereo not given),NF-kB SEAP reporter activity,RAW-Dual [1]; [3],1.04
same,NF-kB SEAP reporter activity,RAW-Dual [1]; [4],1.1
COc1cc(CCC(=O)CC(O)CCc2ccc(O)c(OC)c2)ccc1O (stereo not given) (library stock concentration (final ~1000-fold dilution): 10 mM),NF-kB SEAP reporter activity,RAW-Dual [2]; agonist: LPS (TLR4) 0.1 ug/mL,1.4
same,NF-kB SEAP reporter activity,RAW-Dual [2]; [5],1.07
same,NF-kB SEAP reporter activity,RAW-Dual [2]; [6],0.979
same,NF-kB SEAP reporter activity,RAW-Dual [2]; [7],1.25
COC(=O)C1=C(C)NC(C)=C(C(=O)OC2CCCN(Cc3ccccc3)C2)C1c1cccc([N+](=O)[O-])c1.Cl (stereo not given) (library stock concentration (final ~1000-fold dilution): 10 mM),NF-kB SEAP reporter activity,RAW-Dual [2]; agonist: LPS (TLR4) 0.1 ug/mL,1.22
same,NF-kB SEAP reporter activity,RAW-Dual [2]; [5],0.381
same,NF-kB SEAP reporter activity,RAW-Dual [2]; [6],0.365
same,NF-kB SEAP reporter activity,RAW-Dual [2]; [7],0.368
COC(=O)C1=C(C)NC(C)=C(C(=O)OC2CCCN(Cc3ccccc3)C2)C1c1cccc([N+](=O)[O-])c1.Cl (stereo not given),NF-kB SEAP reporter activity,RAW-Dual [1]; [3],0.718
same,NF-kB SEAP reporter activity,RAW-Dual [1]; [4],0.978
OCCn1cc(-c2ccc3c(c2)CC/C3=N\O)c(-c2ccncc2)n1,NF-kB SEAP reporter activity,RAW-Dual [1]; [3],1.65
same,NF-kB SEAP reporter activity,RAW-Dual [1]; [4],1.57
OCCn1cc(-c2ccc3c(c2)CC/C3=N\O)c(-c2ccncc2)n1 (library stock concentration (final ~1000-fold dilution): 10 mM),NF-kB SEAP reporter activity,RAW-Dual [2]; agonist: LPS (TLR4) 0.1 ug/mL,2.47
same,NF-kB SEAP reporter activity,RAW-Dual [2]; [5],1.5
same,NF-kB SEAP reporter activity,RAW-Dual [2]; [6],1.34
same,NF-kB SEAP reporter activity,RAW-Dual [2]; [7],2.22
CN(C)CCOc1ccc(-c2nc(-c3ccncc3)c(-c3ccc4c(c3)CC/C4=N\O)[nH]2)cc1,NF-kB SEAP reporter activity,RAW-Dual [1]; [3],0.946
same,NF-kB SEAP reporter activity,RAW-Dual [1]; [4],1.02
CN(C)CCOc1ccc(-c2nc(-c3ccncc3)c(-c3ccc4c(c3)CC/C4=N\O)[nH]2)cc1 (library stock concentration (final ~1000-fold dilution): 10 mM),NF-kB SEAP reporter activity,RAW-Dual [2]; agonist: LPS (TLR4) 0.1 ug/mL,5
same,NF-kB SEAP reporter activity,RAW-Dual [2]; [5],0.964
same,NF-kB SEAP reporter activity,RAW-Dual [2]; [6],1.49
same,NF-kB SEAP reporter activity,RAW-Dual [2]; [7],0.882
CS(=O)(=O)c1ccc(Oc2cc(F)cc(C#N)c2)c2c1C(O)C(F)(F)C2 (stereo not given) (library stock concentration (final ~1000-fold dilution): 10 mM),NF-kB SEAP reporter activity,RAW-Dual [2]; agonist: LPS (TLR4) 0.1 ug/mL,1.07
same,NF-kB SEAP reporter activity,RAW-Dual [2]; [5],1.35
same,NF-kB SEAP reporter activity,RAW-Dual [2]; [6],1.01
same,NF-kB SEAP reporter activity,RAW-Dual [2]; [7],1.2
CS(=O)(=O)c1ccc(Oc2cc(F)cc(C#N)c2)c2c1C(O)C(F)(F)C2 (stereo not given),NF-kB SEAP reporter activity,RAW-Dual [1]; [3],1.03
same,NF-kB SEAP reporter activity,RAW-Dual [1]; [4],1.16
COc1ccc(CCNCC(O)COc2cccc(C)c2)cc1OC.Cl (stereo not given) (library stock concentration (final ~1000-fold dilution): 10 mM),NF-kB SEAP reporter activity,RAW-Dual [2]; agonist: LPS (TLR4) 0.1 ug/mL,1.02
same,NF-kB SEAP reporter activity,RAW-Dual [2]; [5],0.846
same,NF-kB SEAP reporter activity,RAW-Dual [2]; [6],0.999
same,NF-kB SEAP reporter activity,RAW-Dual [2]; [7],1.08
